# Source: the supplement of paper PMC13380429
# How the values were obtained:
# [1] = system: Vero E6 infected with SARS-CoV-2; assay: morphology score (similarity to uninfected cells); higher = more like uninfected cells; conditions: 24 h
# [2] = system: Vero E6 infected with SARS-CoV-2; assay: SARS-CoV-2 infection rate relative to infected DMSO; higher = more infection, active = 60 or less; conditions: 24 h
SMILES,morphology score [1],SARS-CoV-2 infection rate [2]
CCS(=O)(=O)N1CCN(c2ccc(Nc3ncc(C(N)=O)c(NC4CC4)n3)cc2)CC1 (10 µM),0.439,123% (inactive)
CCCCOc1cc(C(=O)NCCN(CC)CC)c2ccccc2n1 [cinchocaine] (10 µM),0.435,88% (inactive)
CC(=O)N[C@@H](CC(C)C)C(=O)O [acetyl-l-leucine] (10 µM),0.134,94.5% (inactive)
O=C(NO)C1(CS(=O)(=O)c2ccc(Oc3ccc(Cl)cc3)cc2)CCOCC1 (10 µM),0.0418,98.5% (inactive)
CC(C)C(N)=O [isobutyramide] (10 µM),0.073,111% (inactive)
COC(=O)[C@]12CCC(C)(C)C[C@H]1[C@H]1C(=O)C=C3[C@@]4(C)C=C(C#N)C(=O)C(C)(C)[C@@H]4CC[C@@]3(C)[C@]1(C)CC2 [Bardoxolone Methyl] (10 µM),-0.259,107% (inactive)
NS(=O)(=O)Nc1ncnc(OCCOc2ncc(Br)cn2)c1-c1ccc(Br)cc1 (10 µM),0.0685,120% (inactive)
Cc1ccccc1N1CCN(CCc2nnc3n2CCCC3)CC1 [dapiprazole] (10 µM),0.109,87.5% (inactive)
CC(C)(O)CNc1nc(Nc2ccnc(C(F)(F)F)c2)nc(-c2cccc(C(F)(F)F)n2)n1 [enasidenib] (10 µM),0.237,100% (inactive)
CN(C)CC(c1ccc(O)cc1)C1(O)CCCCC1 (stereo unspecified) [desvenlafaxine] (10 µM),0.0229,106% (inactive)
C[n+]1cccc(C(=O)[O-])c1 [trigonelline] (0.833333 µM),0.0676,108% (inactive)
C=CCCCCCCCCC(=O)[O][Zn][O]C(=O)CCCCCCCCC=C [zinc-undecylenate] (10 µM),0.0826,110% (inactive)
Cc1c(OCC(F)(F)F)ccnc1C[S+]([O-])c1nc2ccccc2[nH]1 (stereo unspecified) [lansoprazole] (10 µM),0.115,99% (inactive)
O=C(O)c1ccc2c(c1)nc(Nc1cccc(Cl)c1)c1ccncc12 (10 µM),0.237,103% (inactive)
O=C1c2ccccc2C(Cc2ccnc(F)c2)(Cc2ccnc(F)c2)c2ccccc21 (10 µM),-0.17,113% (inactive)
CCNC1(C(N)=O)CCN(c2ncnc3c2nc(-c2ccccc2Cl)n3-c2ccc(Cl)cc2)CC1 (10 µM),-0.024,108% (inactive)
COc1cc(OC)c(NC(=O)Nc2cc(C)on2)cc1Cl (10 µM),0.268,87% (inactive)
CCCCCCCCCCCCCCCC(=O)OC[C@@H](NC(=O)C(Cl)Cl)[C@H](O)c1ccc([N+](=O)[O-])cc1 [chloramphenicol-palmitate] (10 µM),0.04,106% (inactive)
CC(C)[C@H]1CC[C@H](C(=O)N[C@H](Cc2ccccc2)C(=O)O)CC1 [nateglinide] (10 µM),0.0232,94.5% (inactive)
C[C@H]1C[C@H]2[C@@H]3CCC4=CC(=O)C=C[C@]4(C)[C@@]3(Cl)[C@@H](O)C[C@]2(C)[C@@]1(O)C(=O)CO [beclomethasone] (10 µM),0.101,89.5% (inactive)
CN(C)CC[C@H](CSc1ccccc1)Nc1ccc(S(=O)(=O)NC(=O)c2ccc(N3CCN(Cc4ccccc4-c4ccc(Cl)cc4)CC3)cc2)cc1[N+](=O)[O-] (10 µM),0.105,108% (inactive)
Cc1ccc(-c2nc3ccc(C)cn3c2CC(=O)N(C)C)cc1 (10 µM),0.137,98.5% (inactive)
OCCNC1CCCc2c1[nH]c1ccc(-c3ccccc3)cc21 (stereo unspecified) [casin] (0.833333 µM),0.105,102% (inactive)
